For seven compounds, z-score and composite z-score results are on record in PubChem BioAssay.

Active and inactive are the calls of the source.

Experiment [1] is described as follows: optical density shifts of acrAB sulA E. coli – strain DRC41, OD650, 48 h, E. coli filamentation inducer project, primary screen (AID 1152).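 Further: E. coli MC1000 strain DRC41 lacking acrAB efflux pump and sulA.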 Particulars: higher = more signal, called active from +8 up or from −8 down.
Experiment [2] is described as follows: probe aLefty1 binding on compound microarray – biochemical, small-molecule microarray, 635/667 nm fluorescence, primary screen (AID 1153).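 Further: score merges spot fluorescence with signal-to-noise ratio from the scanned slide images.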 Particulars: higher = more signal.
Experiment [3] in a line: plasmodial surface anion channel blockers, osmotic lysis – cell-based, P. falciparum Indochina, OD700, 1 h, primary screen (AID 1154). To be noted: P. falciparum Indochina infected RBC osmotic lysis, higher = more signal, called active from +8 up or from −8 down.
Experiment [4] in a line: plasmodial surface anion channel blockers, osmotic lysis – cell-based, P. falciparum Indochina, OD700, 2 h, primary screen (AID 1155).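 Further: lysis reports solute entry through the parasite surface anion channel PSAC.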 Particulars: P. falciparum Indochina infected erythrocytes, higher = more signal, called active from +8 up or from −8 down.
The nature of experiment [5]: changes in parasitized red cell lysis, either direction – P. falciparum Indochina, OD700, 3 h, PSAC antagonist project, primary screen (AID 1156). To be noted: P. falciparum-infected erythrocytes, osmotic lysis, higher = more signal, called active from +8 up or from −8 down.
Experiment [6] can be described thus: plasmodial surface anion channel blockers, osmotic lysis – cell-based, P. falciparum Indochina, OD700, 18 h, primary screen (AID 1157). To be noted: P. falciparum Indochina infected erythrocytes, osmotic lysis OD700, 18 h; higher = more signal, called active from +8 up or from −8 down.
Experiment [7] in a line: S6 kinase pathway phospho-S6 level changes – cell-based, A549, cytoblot, luminescence, serum-stimulated, primary screen (AID 1158).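 Further: serum-stimulated A549 lung adenocarcinoma cells; signal is phosphorylated S6 detected by cytoblot immunostaining with HRP secondary.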 Particulars: 5 h, higher = more signal.
Experiment [8] concerns the target NADPH oxidase 2 (Homo sapiens) (UniProt P04839). Description: compounds shifting NOX2 Amplex Red fluorescence – cell-based, HEK293-NOX2, PMA-stimulated, NOX inhibitor project, primary screen (AID 1159). Further: test concentration not given here. To be noted: 45 min, higher = more signal, called active from +8 up or from −8 down.
The target of experiment [9] is NADPH oxidase 4 (Homo sapiens) (UniProt Q9NPH5). Kind of experiment: compounds shifting NOX4 Amplex Red fluorescence – cell-based, HEK293-NOX4, tetracycline-induced, NOX inhibitor project, primary screen (AID 1160). To be noted: HEK293-NOX4, Amplex Red H2O2 fluorescence, 45 min; higher = more signal, called active from +8 up or from −8 down.
Experiment [10] has as its target NADPH oxidase 5 (Homo sapiens) (UniProt Q96PH1). Description: compounds shifting NOX5 Amplex Red fluorescence – cell-based, HEK293-NOX5, NOX inhibitor project, primary screen (AID 1161). Particulars: HEK293-NOX5, ionomycin, 45 min, higher = more signal.
The nature of experiment [11]: compound effects on lung adenocarcinoma cell viability – A549, calcein-AM fluorescence, 48 h, basal, profiling panel (AID 1162). Further: test concentration not given here. To be noted: higher = more signal.
The nature of experiment [12]: compound effects on differentiated 3T3-L1 adipocyte viability – cell-based, 3T3-L1 adipocytes, calcein-AM fluorescence, 48 h, basal, profiling panel (AID 1163). Further: test concentration not given here. Particulars: 3T3-L1 adipocytes viability, higher = more signal.
The nature of experiment [13]: compound effects on hepatocellular carcinoma cell viability – HepG2, calcein-AM fluorescence, 48 h, basal, profiling panel (AID 1164). Further: test concentration not given here. Particulars: higher = more signal.
Experiment [14] is described as follows: compound effects on multiple myeloma cell viability – MM1S, calcein-AM fluorescence, 48 h, basal, profiling panel (AID 1165).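 Further: viability of MM1S multiple myeloma cells under basal unstimulated conditions; test concentration not given here.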 Particulars: higher = more signal.
The nature of experiment [15]: calcein-AM signal in unstimulated myeloma cells – cell-based, calcein-AM fluorescence, 48 h, PK04 Diversity Set, profiling panel (AID 1166).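 Further: cells grown under basal conditions without added stimulus; test concentration not given here.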 Particulars: RPMI8226 myeloma viability, higher = more signal.
Experiment [16] in a line: JC-1 mitochondrial signal, unstimulated HepG2 cells – cell-based, JC-1 fluorescence, 24 h, 100 nL compound, profiling panel (AID 1167). Further: test concentration not given here. Particulars: HepG2 mitochondrial potential, higher = more signal.
Experiment [17] can be described thus: JC-1 mitochondrial signal, unstimulated adipocytes – cell-based, JC-1 fluorescence, 3T3-L1 adipocytes, 24 h, 100 nL compound, profiling panel (AID 1168). Further: test concentration not given here. To be noted: JC-1 mitochondrial fluorescence, higher = more signal, called active from +8 up or from −8 down.
Experiment [18] can be described thus: JC-1 mitochondrial signal, unstimulated myeloma cells – cell-based, JC-1 fluorescence, RPMI8226, 24 h, 100 nL compound, profiling panel (AID 1169). Further: test concentration not given here. To be noted: JC-1 mitochondrial potential fluorescence, higher = more signal.
The nature of experiment [19]: JC-1 mitochondrial signal, unstimulated MM1S myeloma – cell-based, JC-1 fluorescence, 24 h, 100 nL compound, profiling panel (AID 1170). Further: test concentration not given here. Particulars: MM1S mitochondrial potential, higher = more signal.
Experiment [20] can be described thus: resazurin metabolic signal in A549 cells – cell-based, resazurin fluorescence, 24 h, PK04 Diversity Set, profiling panel (AID 1171). Further: test concentration not given here. Particulars: A549 viability, higher = more signal, called active from +8 up or from −8 down. In general terms: Alamar Blue is a resazurin reagent that responds to reducing activity.

NADPH oxidase 2 (Homo sapiens), sequence (P04839 whole entry, looked up): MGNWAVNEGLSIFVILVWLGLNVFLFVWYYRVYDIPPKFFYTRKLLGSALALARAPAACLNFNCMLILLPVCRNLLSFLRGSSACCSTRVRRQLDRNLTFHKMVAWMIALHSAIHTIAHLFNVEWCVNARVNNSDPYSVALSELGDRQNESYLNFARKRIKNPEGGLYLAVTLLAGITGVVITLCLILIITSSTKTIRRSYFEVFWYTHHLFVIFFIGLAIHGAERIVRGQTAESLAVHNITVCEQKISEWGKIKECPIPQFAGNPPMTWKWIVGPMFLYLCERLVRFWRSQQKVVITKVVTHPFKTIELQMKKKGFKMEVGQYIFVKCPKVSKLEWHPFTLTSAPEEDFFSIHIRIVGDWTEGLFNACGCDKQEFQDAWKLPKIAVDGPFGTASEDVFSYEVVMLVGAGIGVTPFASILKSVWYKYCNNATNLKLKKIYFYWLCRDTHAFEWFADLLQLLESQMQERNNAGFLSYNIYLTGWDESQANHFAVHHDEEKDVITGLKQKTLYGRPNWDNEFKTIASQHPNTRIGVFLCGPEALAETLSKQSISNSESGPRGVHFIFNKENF
NADPH oxidase 4 (Homo sapiens), sequence (Q9NPH5 whole entry, looked up): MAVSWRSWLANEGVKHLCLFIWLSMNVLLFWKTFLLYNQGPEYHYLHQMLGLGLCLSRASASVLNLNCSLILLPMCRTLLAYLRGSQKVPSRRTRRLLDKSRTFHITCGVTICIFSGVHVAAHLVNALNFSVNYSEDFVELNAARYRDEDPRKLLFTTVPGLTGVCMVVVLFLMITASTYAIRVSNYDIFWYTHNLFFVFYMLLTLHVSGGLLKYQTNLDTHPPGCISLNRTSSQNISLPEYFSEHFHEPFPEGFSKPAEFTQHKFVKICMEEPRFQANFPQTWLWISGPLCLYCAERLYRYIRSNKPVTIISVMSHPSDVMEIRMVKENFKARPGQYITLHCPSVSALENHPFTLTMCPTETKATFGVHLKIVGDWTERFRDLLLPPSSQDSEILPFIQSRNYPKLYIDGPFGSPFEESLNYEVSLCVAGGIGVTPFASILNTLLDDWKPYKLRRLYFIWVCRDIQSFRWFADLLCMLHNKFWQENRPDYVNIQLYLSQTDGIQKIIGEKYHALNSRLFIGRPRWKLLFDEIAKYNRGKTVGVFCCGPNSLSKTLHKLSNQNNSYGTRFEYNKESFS
NADPH oxidase 5 (Homo sapiens), sequence (Q96PH1 whole entry, looked up): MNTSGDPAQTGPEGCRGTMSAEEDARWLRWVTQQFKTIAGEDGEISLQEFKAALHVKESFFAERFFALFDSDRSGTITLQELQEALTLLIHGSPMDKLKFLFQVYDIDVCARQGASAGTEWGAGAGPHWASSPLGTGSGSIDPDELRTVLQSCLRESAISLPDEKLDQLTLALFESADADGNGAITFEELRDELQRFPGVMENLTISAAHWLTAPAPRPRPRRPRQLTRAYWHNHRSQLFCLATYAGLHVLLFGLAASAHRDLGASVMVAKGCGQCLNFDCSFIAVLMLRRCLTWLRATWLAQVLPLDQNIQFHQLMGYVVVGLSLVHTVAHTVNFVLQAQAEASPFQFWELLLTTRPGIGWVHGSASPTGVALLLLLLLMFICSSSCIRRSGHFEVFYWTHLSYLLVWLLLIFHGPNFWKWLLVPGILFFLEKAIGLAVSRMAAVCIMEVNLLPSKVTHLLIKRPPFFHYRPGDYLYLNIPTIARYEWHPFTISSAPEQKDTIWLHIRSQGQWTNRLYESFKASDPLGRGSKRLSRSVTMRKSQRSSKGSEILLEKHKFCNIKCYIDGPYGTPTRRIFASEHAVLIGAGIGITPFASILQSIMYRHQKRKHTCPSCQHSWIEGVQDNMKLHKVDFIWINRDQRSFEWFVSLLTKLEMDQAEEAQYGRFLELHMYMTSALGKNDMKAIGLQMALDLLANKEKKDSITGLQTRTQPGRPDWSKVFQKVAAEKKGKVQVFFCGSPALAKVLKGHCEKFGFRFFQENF

In the case of `COc1cc2c(cc1O)C(C1CC1)N(Cc1cccc(OC(F)(F)F)c1)CC2` (stereo not given), the z-score in experiment [1] was -0.933 (inactive); in [3], 2.92 (inactive); in [4], 0.325 (inactive); in [5], -0.222 (inactive); in experiment [6] it was 0.032 (inactive); in experiment [7] it was -0.759. The z-score in experiment [8] is -5.01 (inactive); in experiment [9], -2.98 (inactive); in experiment [10], -4.25; in experiment [11], -1.74; in experiment [12] it was 0.119; in experiment [13], -3.68. For the same compound, the z-score in experiment [14] was -3.18; in [15], -2.99; in [16] it was -2.84; in [17], -0.356 (inactive); in [18], -0.686; in experiment [19], -2.61. Besides, the z-score in experiment [20] was -1.05 (inactive). The composite z-score in experiment [2] was -0.105.

As to `COCCOC(=O)N1C(=O)[C@@]2(c3cc(C#CCNC(N)=O)ccc31)[C@H](C(N)=O)[C@H]1C(=O)O[C@H](c3ccccc3)[C@H](c3ccccc3)N1[C@@H]2c1ccccc1OCCO`, the z-score in experiment [1] is -0.77 (inactive); in experiment [3] it was 6.57 (inactive); in experiment [4] it was 0.793 (inactive); in [5], 1.18 (inactive); in experiment [6] it was 0.269 (inactive); in experiment [7], -0.309. Besides, the z-score in [8] is 1.9 (inactive); in [9], 1.37 (inactive); in [10], 0.198; in experiment [11] it was 0.533; in [12], 0.0371; in [13] it was -0.362. Further, the z-score was -1.24 in [14]; 0.458 in experiment [15]; -2.02 in experiment [16]; -0.278 (inactive) in experiment [17]; -0.159 in [18]; 0.244 in experiment [19]. Also, the z-score in [20] was 0.291 (inactive). Also, the composite z-score in experiment [2] came to 0.0299.

On to `COCCOC(=O)N1C(=O)[C@@]2(c3cc(C#CC4=CCCCC4)ccc31)[C@H](c1ccccc1OCCO)N1[C@H](c3ccccc3)[C@H](c3ccccc3)OC(=O)[C@H]1[C@@H]2C(=O)NC[C@H](O)c1ccccc1`, for which the z-score in [1] is -0.801 (inactive); in [3] it was 1.34 (inactive); in experiment [4], 2.19 (inactive); in [5], -1.61 (inactive); in experiment [6], 0.703 (inactive); in experiment [7], -0.0585. For the same compound, the z-score in experiment [8] is 1.79 (inactive); in experiment [9] it was 0.529 (inactive); in [10], 1.81; in [11], -1.86; in experiment [12] it was 1.44; in [13] it was -0.529. In addition, the z-score in [14] was -3.08; in experiment [15] it was -3.9; in experiment [16] it was 0.315; in experiment [17], 2.5 (inactive); in experiment [18], -0.817; in experiment [19] it was -1.07. Besides, in experiment [20], the z-score is -1.59 (inactive). The same compound came in with a composite z-score in experiment [2] of 0.457.

Turning to `[N-]=[N+]=NCc1ccccc1[C@H]1OC(c2ccc(OCCCO)cc2)=N[C@@]1(Cc1ccccc1N=[N+]=[N-])C(=O)NCC(O)CO` (stereo not given in full), the z-score in [1] is -0.502 (inactive); in experiment [3] it was 27.6 (active); in experiment [4], 21 (active); in experiment [5], 1.37 (inactive); in experiment [6], 2.09 (inactive); in [7], -0.48. The z-score in experiment [8] was -3.08 (inactive); in [9], -0.592 (inactive); in [10], -1.71; in experiment [11], -0.471; in experiment [12], 0.517; in experiment [13], -0.353. Also, the z-score is -3.22 in [14]; -3.36 in [15]; -0.504 in experiment [16]; -0.618 (inactive) in [17]; -0.962 in [18]; -0.934 in experiment [19]. The z-score in experiment [20] was 0.286 (inactive). For the same compound, the composite z-score in experiment [2] is 0.54.

Regarding `Cc1ccc(N2C(=O)c3ccccc3[C@@H](C(=O)NCCCN(C)C)[C@@H]2c2ccc(CO)cc2)nc1`, the z-score in [1] was 0.0376 (inactive); in experiment [3], 1.06 (inactive); in experiment [4], 0.392 (inactive); in experiment [5], 0.591 (inactive); in experiment [6], 0.304 (inactive); in experiment [7] it was -0.337. For the same compound, the z-score is 0.911 (inactive) in experiment [8]; 0.115 (inactive) in experiment [9]; 0.513 in experiment [10]; -0.249 in experiment [11]; 0.297 in experiment [12]; 0.0355 in experiment [13]. In addition, the z-score is 0.817 in [14]; -0.71 in [15]; -0.685 in experiment [16]; 0.208 (inactive) in experiment [17]; -0.0886 in experiment [18]; -0.241 in experiment [19]. Also, the z-score in [20] is -0.0494 (inactive). The same compound gave a composite z-score in experiment [2] of -0.724.

For `CS(=O)(=O)CCOC(=O)C1=CC(CCCO)=CC(c2ccc(CN3CCCC3)cc2)N(Cc2sc3ccccc3c2Cl)C=C1C(=O)OCCS(C)(=O)=O` (stereo not given), the z-score in [1] is -0.794 (inactive); in experiment [3] it was 3.35 (inactive); in [4], 0.586 (inactive); in experiment [5], 0.51 (inactive); in experiment [6], 0.428 (inactive); in experiment [7], -0.261. The z-score is 0.44 (inactive) in experiment [8]; -0.567 (inactive) in experiment [9]; -0.719 in [10]; 0.389 in [11]; 0.958 in experiment [12]; 0.888 in experiment [13]. Moreover, the z-score in [14] was -1.59; in [15] it was 0.16; in experiment [16], 2.41; in [17] it was 0.0187 (inactive); in experiment [18], -0.544; in experiment [19], -0.299. Besides, in experiment [20], the z-score is 0.328 (inactive). This compound had a composite z-score in [2] of 0.85.

Regarding `C=C(C(=O)CC[C@H](OC(=O)c1ccccc1-c1ccccc1C(=O)O)c1cccc(OCCO)c1)C(C)C`, the z-score in experiment [1] is -0.567 (inactive); in [3] it was 4.87 (inactive); in [4] it was 0.857 (inactive); in [5], 2.06 (inactive); in experiment [6], 0.503 (inactive); in experiment [7], 0.0988. The z-score in [8] was 1.49 (inactive); in [9], 0.361 (inactive); in [10], -1.48; in experiment [11] it was -0.613; in experiment [12] it was 0.422; in experiment [13], -0.502. Moreover, the z-score in experiment [14] is -3.07; in experiment [15] it was -1.52; in [16] it was -1.68; in [17], -0.156 (inactive); in experiment [18], 0.248; in experiment [19] it was 0.618. The z-score in experiment [20] is -0.701 (inactive). Besides, the composite z-score in experiment [2] is -0.328.
